Experimental findings from PubChem BioAssay AID1985 (Southern Research Specialized Biocontainment Screening …, 2009) are described below.

The whole screen tested about 2,300 compounds, of which about 1,000 (43%) were called active. No rule for the calls is given here. The set was probably picked from earlier hits. This is one part of the list. A call without a number means that no potency is given here. Potency and affinity values are given separately.

A short description of the assay: modified counter assay using GFP fluorescence, PhoP regulon inhibitor project, dose response (AID 1985). As to conditions: S. Typhi, 4 h; series mostly up to 150 µM.
For the molecule `CCOC(=O)c1nc(C)n(-c2cc(Cl)ccc2Cl)n1`, the molecule was classed as inactive.

As to `O=C(CN1C2=NCCN2c2ccccc21)c1ccco1`, the molecule was classed as inactive.

For the molecule `Cc1ccc(CN2C3=NCCN3c3ccccc32)cc1`, the outcome was inactive.

For `COc1cccc2[nH]c3c(N4CCN(Cc5ccc6c(c5)OCO6)CC4)ncnc3c12`, the call was inactive.

In the case of `O=c1cc(-c2ccccc2)nc(N2CCN(Cc3ccccc3)CC2)[nH]1`, the molecule was classed as inactive.

In the case of `c1cc2c(cc1Oc1nc(N3CCOCC3)nc(N3CCOCC3)n1)OCO2`, the molecule was classed as inactive.

For `Cc1ccc2nc3c(c(N)c2c1)CCN3C`, the molecule was called inactive.

For the molecule `CC(C)N=C(N)N=C(N)Nc1ccc(Cl)cc1`, the result was inactive.

With `Cc1cc(NCCCn2ccnc2)n2ncc(-c3ccccc3)c2n1`, the outcome was inactive.

Turning to `C[C@@H](C(=O)NC1CCCC1)N1C(=O)N2CCc3c([nH]c4ccccc34)[C@@]2(C)C1=O`, the molecule was called inactive.

In the case of `O=S1(=O)CC=C(CSC(=S)NC2CCS(=O)(=O)C2)C1` (stereo not drawn), the call was inactive.

Regarding `CCc1cc(CNC(=O)C2CCC(=O)N(Cc3cccc(F)c3)C2)on1` (stereo not drawn), the molecule was called inactive.

With `CC(C)NC(=O)CN1CCN(Cc2nc(C(c3ccccc3)c3ccccc3)no2)CC1`, the call was inactive.

As to `Cc1cnc(NC(=O)CN2C(=O)C3CC=CCC3C2=O)s1` (stereo not drawn), the call was inactive.

As to `Cc1cc(NS(=O)(=O)c2ccc(Nc3nc(-c4sc(NC(=O)c5ccccc5)nc4C)cs3)cc2)no1`, the outcome was inactive.

For `COc1nccnc1NS(=O)(=O)c1ccc(NC(=S)NC(=O)c2cccnc2)cc1`, the call was inactive.

Turning to `CCc1nnc(NS(=O)(=O)c2ccc(NC(=S)NC(=O)/C=C/c3ccc(C(C)C)cc3)cc2)s1`, the molecule was called inactive.

Turning to `Cc1cc(NS(=O)(=O)c2ccc(NC(=O)C(C)Oc3ccc4c(C)cc(=O)oc4c3)cc2)no1` (stereo not drawn), the molecule was called inactive.

As for `CC(C)n1cnnc1SCC(=O)Nc1ccc(Br)cc1F`, the molecule was called inactive.

On to `COC(=O)c1ccc(C)c(NC(=O)CN2C(=O)c3ccccc3S2(=O)=O)c1`, for which the result was inactive.

For `CS(=O)(=O)c1cnc2c(-c3ccc(F)cc3)cnn2c1N`, the call was inactive.

With `COc1ccc(NC(=O)N2CCc3ccccc32)cc1`, the result was inactive.

For `O=C(CCl)NC1CCCc2ccccc21` (stereo not drawn), the result was inactive.

For `Cc1ccc(NC(=O)C(=O)NCc2ccncc2)cc1`, the result was inactive.

As for `CCOc1ccccc1NC(=O)Nc1ccncc1`, the outcome was inactive.

With `S=C(NCc1ccc(Cl)cc1)Nc1ccncc1`, the call was inactive.

On to `CCCCOc1ccc(-c2nnn(CC(=O)Nc3ncc(CC(=O)OCC)s3)n2)cc1`, for which the call was inactive.

Regarding `CCOc1ccc(N2C(=O)CN(O)C=C3N=c4ccccc4=C32)cc1`, the molecule was called inactive.

As for `Cc1cccc(OCCSc2nnc(-c3ccoc3C)n2C)c1`, the molecule was called inactive.

For the molecule `O=C(NCCCN1CCOCC1)c1sc2cc(Cl)ccc2c1Cl`, the molecule was classed as inactive.

`Cc1cccc(OCc2nnc(SCC(=O)N3CCCC3)n2C)c1`: the result was inactive.

Turning to `C[N+]1(CC2COC3(CCCCC3)O2)CCCCC1` (stereo not drawn), the outcome was inactive.

For the molecule `CCN(CC)S(=O)(=O)c1ccc2c(c1)c(C(=O)O)cn2C`, the outcome was inactive.

`Cc1nnc(SCC(=O)N(C(C)C)C(C)C)[nH]c1=O`: the call was inactive.

Consider `O=C1CCCN1c1ccc(CNS(=O)(=O)c2ccc(F)cc2)cc1`, for which the result was inactive.

Regarding `CCCCOc1ccc(C2=NNC(=O)CC2)cc1`, the molecule was called inactive.

Turning to `O=C(O)c1cnn2c1NC(c1cccs1)CC2C(F)(F)F` (stereo not drawn), the molecule was classed as inactive.

Turning to `Cc1cc2ncn(/N=C/c3ccc([N+](=O)[O-])o3)c2cc1C`, the molecule was classed as inactive.

Regarding `O=C(Nc1ccccc1)c1cccnc1N1CCOCC1`, the call was inactive.

`Cc1cccc(N2CCN(C(=O)C3CCN(c4nnc(-n5cccc5)s4)CC3)CC2C)c1` (stereo not drawn): the result was inactive.

Turning to `COCCNC(=S)N=Nc1c(O)[nH]c2ccc([N+](=O)[O-])cc12`, the outcome was inactive.

As for `c1ccc2c(c1)nc(N1CCOCC1)c1c3ccccc3[nH]c21`, the outcome was inactive.

With `CC(=O)N1CSCC1C(=O)N1CCN(c2ccc(N3CCOCC3)nn2)CC1` (stereo not drawn), the result was inactive.

Consider `Cc1nc2ccc(NC(=O)C(F)(F)F)cc2o1`, for which the outcome was inactive.

Regarding `CCn1nnnc1NCc1cccc(Cl)c1`, the molecule was classed as inactive.

Turning to `O=C(/C=C/c1ccc(Cl)cc1)NCCCn1ccnc1`, the molecule was classed as inactive.

On to `O=C(NCCCn1ccnc1)c1cc2c(ccc3ccccc32)o1`, for which the molecule was called inactive.

In the case of `Cc1noc(C)c1S(=O)(=O)N1CCC(Cc2ccccc2)CC1`, the molecule was classed as inactive.

For `CC(C)(C)c1ccc(NC(=O)COc2ccc(-n3ccnc3)cc2)cc1`, the molecule was classed as inactive.

Turning to `Cc1nn(-c2ccccc2)c(C)c1/C=N/n1c(-c2ccc(C(C)(C)C)cc2)n[nH]c1=S`, the result was inactive.

On to `CC1CCCC(NC(=O)COC(=O)CCSc2ccccc2)C1C` (stereo not drawn), for which the outcome was inactive.

Consider `O=C(Nc1ccccc1)C1=C(O)CC(c2ccc(Cl)cc2)N2CCN=C12` (stereo not drawn), for which the molecule was classed as inactive.

On to `CNCCC=C1c2ccccc2CCc2ccccc21`, for which the call was inactive.

Take `CN(C)CCCN1c2ccccc2CCc2ccc(Cl)cc21`: the molecule was classed as inactive.

Regarding `c1cc(N2CCCC2)ccc1C(c1nnnn1C1CCCCC1)N1CCOCC1` (stereo not drawn), the outcome was inactive.

In the case of `O=C(N/N=C/c1ccco1)c1cccc(NC(=O)c2cccc(Cl)c2)c1`, the outcome was inactive.

For `O=C(Nc1ccc2c(c1)OCCO2)C(=S)NCc1ccccc1`, the molecule was classed as inactive.

For `Cc1cc(C)nc(SCC(=O)NCc2ccco2)n1`, the outcome was inactive.

On to `Cc1ccccc1Cn1c(=O)n(CCCC(=O)NCc2ccco2)c(=O)c2ccccc21`, for which the call was inactive.

Regarding `CC(C)CN1CCN(Cc2cnc(N3CCOCC3)s2)CC1CCO` (stereo not drawn), the result was inactive.

Turning to `O=C(Nc1ccc(N2CCOCC2)c(Cl)c1)c1ccc(-n2cnnc2)cc1`, the molecule was classed as inactive.

Regarding `COc1ccc2nc(Nc3ccccc3)sc2c1`, the call was inactive.

Turning to `CC(C)Oc1ccc(N2CC(C(=O)Nc3ccccc3F)CC2=O)cc1` (stereo not drawn), the call was inactive.

As for `COc1ccc2nc(NC(=O)Nc3ccccc3)sc2c1`, the outcome was inactive.

`CCOc1ccc(N2CC(C(=O)OCC(=O)NCc3ccccc3)CC2=O)cc1` (stereo not drawn): the call was inactive.

As for `Cc1ccc(C)c(NC(=O)CCC(=O)N/N=C/c2cc([N+](=O)[O-])ccc2O)c1`, the molecule was called inactive.

With `O=[N+]([O-])c1ccc2oc(C3CCCCC3)nc2c1`, the result was inactive.

For `CC(=O)Cc1nsc(NC(=O)c2csc3c2CCCC3)n1`, the call was inactive.

Take `Oc1ccccc1-c1cc(C(F)(F)C(F)F)[nH]n1`: the outcome was inactive.

Consider `O=C(O)c1ccc(N2C(=O)CC(N3C(=O)/C(=C/c4ccc(Cl)cc4)SC3=S)C2=O)cc1` (stereo not drawn), for which the call was inactive.

Turning to `CN1C(=O)/C(=C/c2cccc(Cl)c2)Sc2ccc(C(=O)N3CCCC3)cc21`, the molecule was called inactive.

Turning to `CC1CCN(c2c(NCc3ccc(C(=O)N4CCN(C5CCCCC5)CC4)cc3)c(=O)c2=O)CC1`, the molecule was called inactive.

Consider `Cc1cccc(NC(=O)c2sc3nc(-c4ccccc4)cn3c2C)n1`, for which the call was inactive.
